14 sequences from the supplement of paper PMC10681739 can be followed below.

For experiment [1], the target named is T1, ETS1 (UniProt P14921).
T1 sequence: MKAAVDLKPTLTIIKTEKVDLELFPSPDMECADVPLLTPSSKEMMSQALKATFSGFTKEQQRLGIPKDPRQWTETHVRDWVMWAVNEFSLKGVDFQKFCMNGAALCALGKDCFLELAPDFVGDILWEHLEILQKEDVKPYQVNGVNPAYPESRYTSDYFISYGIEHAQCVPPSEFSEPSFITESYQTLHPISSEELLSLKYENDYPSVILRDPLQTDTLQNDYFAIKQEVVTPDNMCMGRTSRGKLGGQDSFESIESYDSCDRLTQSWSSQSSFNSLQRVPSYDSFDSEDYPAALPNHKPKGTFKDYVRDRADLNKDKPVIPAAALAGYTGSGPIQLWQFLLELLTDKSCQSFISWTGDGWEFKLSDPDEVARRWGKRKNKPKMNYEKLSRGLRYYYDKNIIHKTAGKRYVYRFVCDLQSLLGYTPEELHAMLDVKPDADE
Briefly: ETS1 binding intensity (PBM fluorescence), ETS1 alone (arbitrary fluorescence units); higher = stronger binding. To be noted: ETS1 concentration 1 nM; RUNX1 concentration 0 nM.

In experiment [2] the target is RUNX1 (UniProt Q01196). The experiment in a line: RUNX1 binding intensity (PBM fluorescence), RUNX1 alone (arbitrary fluorescence units); higher = stronger binding. The following applies: RUNX1 concentration 2 nM; ETS1 concentration 0 nM. The method, then:
(§1)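 Cooperative gcPBM on 36-bp genomic probes with neighbouring ETS1 and RUNX1 sites. Recombinant human RUNX1 (2 nM) was incubated alone or with ETS1 (25 nM) and detected with anti-RUNX1 antibody plus Alexa488 secondary. Values are medians over 4 replicate spots; the RUNX1+ETS1 data were normalised to the RUNX1-only data. The probes sit in constant array flanks that are not printed.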

Experiment [3] has as its target T1, ETS1. The experiment in a line: ETS1 binding intensity (PBM fluorescence) in presence of RUNX1, normalised to ETS1-only experiment (arbitrary fluorescence units); higher = stronger binding. The following applies: ETS1 concentration 1 nM; RUNX1 concentration 25 nM.
In experiment [4] the target is RUNX1 (UniProt Q01196). Briefly: RUNX1 binding intensity (PBM fluorescence) in presence of ETS1, normalised to RUNX1-only experiment (arbitrary fluorescence units); higher = stronger binding. The following applies: RUNX1 concentration 2 nM; ETS1 concentration 25 nM. The protocol: as §1
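Throughout, for RUNX1 binding intensity (PBM fluorescence) in presence of ETS1, normalised to RUNX1-only experiment: Full-length recombinant human ETS1 or RUNX1 bound to double-stranded 36-bp genomic probes on microarrays, detected by protein-specific primary antibody and Alexa488 secondary, spot fluorescence as median of four replicate spots.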
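Throughout, for RUNX1 binding intensity (PBM fluorescence), RUNX1 alone: Full-length recombinant human RUNX1 bound to double-stranded 36-bp genomic probes on a high-density microarray, scored as Alexa488 fluorescence per spot via anti-RUNX1 antibody, median of four replicate spots.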

RUNX1, sequence (Q01196 whole entry): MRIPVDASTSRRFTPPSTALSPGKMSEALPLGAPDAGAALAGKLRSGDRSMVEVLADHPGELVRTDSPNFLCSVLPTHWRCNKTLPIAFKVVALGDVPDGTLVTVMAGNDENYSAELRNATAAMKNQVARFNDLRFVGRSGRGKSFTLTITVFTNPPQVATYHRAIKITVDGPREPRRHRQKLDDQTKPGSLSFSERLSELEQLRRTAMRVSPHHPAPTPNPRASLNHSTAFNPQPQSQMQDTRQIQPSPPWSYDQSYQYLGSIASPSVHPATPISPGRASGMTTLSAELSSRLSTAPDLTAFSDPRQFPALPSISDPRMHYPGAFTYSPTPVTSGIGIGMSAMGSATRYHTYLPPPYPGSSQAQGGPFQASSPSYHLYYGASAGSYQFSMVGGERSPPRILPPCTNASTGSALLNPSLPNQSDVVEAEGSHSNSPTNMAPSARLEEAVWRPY

For the sequence TCTAGTTCTGGTTTCCGGACCGCATTCGGAACTAGA, the ETS1 binding intensity with ETS1 [1] stood at 1000; with ETS1 [3], 1390. The RUNX1 binding intensity with RUNX1 [2] stood at 786; in the experiment with RUNX1 [4] it was 1350.
In the case of AGCTTGCCGGAAGCTGGTTGTTCGCTGCGGCGACCA, the ETS1 binding intensity in the experiment with ETS1 [1] is 4100; with ETS1 [3], 4380. Moreover, the results for the RUNX1 binding intensity in the experiment with RUNX1 [2] and with RUNX1 [4] were 705 and 1220, respectively.
In the case of CAAATGAATAAAGGATGTGGTAAATTATTTTCTTCT, the ETS1 binding intensity with ETS1 [1] came to 935; in the experiment with ETS1 [3] it was 5660. Also, the values for the RUNX1 binding intensity with RUNX1 [2] and in the experiment with RUNX1 [4] were 814 and 1780, respectively.
Taken in the same sequence, the figures for CTTGTGCCTACATCCTGTAGCTGTGGTTTAGGGACG were 1420, 6810, 887 and 2050.
Taken in the same sequence, the figures for ACCAACCGGAAGTGATCGTGTTGTGGCCGAAGGAGG were 16100, 18100, 785 and 1590.
On to CACCTGCAGTGAAGAGGATGTGGGCAAAGATTATGC, for which the ETS1 binding intensity was found to be 1350 in the experiment with ETS1 [1] and 2180 with ETS1 [3]. Further, the values for the RUNX1 binding intensity with RUNX1 [2] and with RUNX1 [4] were 746 and 1100, respectively.
For GAAACCGGAAGCGGCGGCTGTCCGCGGTGCCGGCTG, the ETS1 binding intensity in the experiment with ETS1 [1] came to 5800; with ETS1 [3], 6810. The RUNX1 binding intensity with RUNX1 [2] came out at 717; with RUNX1 [4], 1550.
For the sequence AACCTCCGACTTCCGGCCGCGCAGCGGTGGGCTGAG, the ETS1 binding intensity came to 3900 in the experiment with ETS1 [1] and 4280 with ETS1 [3]. Further, the RUNX1 binding intensity in the experiment with RUNX1 [2] was 678; in the experiment with RUNX1 [4], 1970.
The corresponding values for TGGAGTGAAGCGGCTTCCTTGCGGTTGTGTGCGTGT are 403, 799, 1900 and 2630.
For CCCCGCCTCTTCCGCTTCTGTGGTCTGATCTGCCTG, the ETS1 binding intensity with ETS1 [1] stood at 704; with ETS1 [3], 1040. Besides, the RUNX1 binding intensity with RUNX1 [2] turned out to be 1250; in the experiment with RUNX1 [4], 3860.
In the case of GACCAGGAAACGGGGCGTGGCGGCCGCCGTGGTTAC, the ETS1 binding intensity in the experiment with ETS1 [1] was found to be 449; with ETS1 [3] it was 485. The results for the RUNX1 binding intensity with RUNX1 [2] and with RUNX1 [4] were 806 and 857, respectively.
Take CTCTTCAGCAGGAAATGATGTGGTAAAACAGGGTTA: the figures for the ETS1 binding intensity with ETS1 [1] and with ETS1 [3] were 3000 and 10100, respectively. For the same sequence, the RUNX1 binding intensity amounted to 856 with RUNX1 [2] and 1390 in the experiment with RUNX1 [4].
For CCCTCCTCTTTCGTTTCCTAACCGCAAATTCCATCA, the figures for the ETS1 binding intensity with ETS1 [1] and with ETS1 [3] were 487 and 1720, respectively. In addition, the RUNX1 binding intensity with RUNX1 [2] amounted to 58200; in the experiment with RUNX1 [4], 53700.
Turning to CTCCGCCTTTCACTTCCTAGTAACCGCCCTCCCTTG, the results for the ETS1 binding intensity with ETS1 [1] and with ETS1 [3] were 522 and 647, respectively. Moreover, the RUNX1 binding intensity worked out at 2190 in the experiment with RUNX1 [2] and 2400 with RUNX1 [4].
